Compound activity from PubChem BioAssay.
HEK293 cAMP ctrl: counter-screen for TSHR agonists: cAMP increase in parental HEK293 | parental HEK293 CNG cAMP sensor, membrane potential fluorescence | Potency, µM (highest dose often 57.1 µM), actives largely listed as activators | 2.5% of 73,000 active | AID 938; further: nearly all actives have a fitted effect of over 55% in size
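Parental HEK 293 cells stably expressing a cAMP-gated CNG channel were loaded with membrane potential dye containing 100 uM RO 20-1724 for 60 min. Compound added for 30 min; depolarization read as fluorescence intensity at 590 nm.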
FLuc inh: firefly luciferase inhibition; P08659; purified firefly luciferase, luminescence, 8 min; Potency, µM (series often up to 57.1 µM), hits mostly inhibitors; 2.2% of 72,000 active; further: nearly all actives have a fitted effect of over 40% in size
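Firefly luciferase (PKLight detection mix) with 10 uM ATP in pH 7.2 imidazole buffer (KCl, MgCl2, Tween 20, BSA). Compounds tested across a concentration series (qHTS). Luminescence read after 8 min at ambient temperature.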
Tau fil binding: binds recombinant human tau filaments. recombinant tau filaments, thioflavin S fluorescence, 15 h; filaments grown with octadecylsulfate alongside compound. AID 596. Potency, µM (titrated, usually from 57.1 µM). 2% of 71,000 active;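 further: actives lower thioflavin S fluorescence by blocking filaments or displacing dye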
Target sequence (P10636 whole entry, looked up): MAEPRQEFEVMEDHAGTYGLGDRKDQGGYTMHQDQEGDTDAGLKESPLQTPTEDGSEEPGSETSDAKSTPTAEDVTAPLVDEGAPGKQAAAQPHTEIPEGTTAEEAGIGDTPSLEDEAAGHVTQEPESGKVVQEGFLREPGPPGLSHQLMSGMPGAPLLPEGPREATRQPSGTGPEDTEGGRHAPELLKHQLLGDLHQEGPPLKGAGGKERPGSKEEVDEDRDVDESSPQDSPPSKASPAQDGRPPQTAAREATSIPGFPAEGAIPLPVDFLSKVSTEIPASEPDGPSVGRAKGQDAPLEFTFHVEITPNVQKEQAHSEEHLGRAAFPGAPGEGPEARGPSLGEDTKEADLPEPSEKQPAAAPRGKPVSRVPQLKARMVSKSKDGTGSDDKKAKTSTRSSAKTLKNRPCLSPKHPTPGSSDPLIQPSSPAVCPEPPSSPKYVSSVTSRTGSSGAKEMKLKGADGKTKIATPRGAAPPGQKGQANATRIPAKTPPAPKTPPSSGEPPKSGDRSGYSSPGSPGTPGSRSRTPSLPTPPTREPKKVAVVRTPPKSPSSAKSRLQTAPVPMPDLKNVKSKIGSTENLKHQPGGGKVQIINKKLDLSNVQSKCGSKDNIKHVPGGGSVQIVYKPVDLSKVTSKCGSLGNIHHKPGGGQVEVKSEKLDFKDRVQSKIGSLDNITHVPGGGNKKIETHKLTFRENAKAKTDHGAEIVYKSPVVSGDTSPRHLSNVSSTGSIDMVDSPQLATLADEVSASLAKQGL
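ThS-based fibril read: tau 1 uM final, inducer ODS 30 uM final, 37 C for 15 h, ex 450/em 510 nm.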
TSHR agonist: TSH receptor (human) agonism; P16473; AID 926; HEK293-CNG-TSHR cells (CNG channel as cAMP sensor), membrane potential dye, cAMP; Potency, µM (top dose mostly 57.1 µM), actives largely listed as activators; 0.48% of 73,000 active; active means well fitted activation curve with a large enough effect in the main read-out, with a control signal flat, not every such curve was filed as active; inconclusive means small, poorly fitted or top-dose-only effect, or a change in a side signal; inactive means no such curve, though single readings can be large or run the other way; reference of the percent scale not stated here;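 further: the control signal comes from parental cells without the receptor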
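HEK 293 cells stably expressing TSHR and a modified CNG channel, with CNG-only parental cells as counterscreen, were preloaded 60 min at room temperature with membrane potential dye containing 100 uM RO 20-1724. Compound exposure was 30 min, and depolarization was read as fluorescence at 590 nm.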
PK Bst: pyruvate kinase (B. stearothermophilus) modulation; Potency, µM; 1.2% of 51,000 active; purified pyruvate kinase, luminescence ATP production; ribose 5-phosphate activator present at AC10; AID 361; in the data active means potency below about 11 µM; inconclusive means mostly about 12 µM to 25 µM;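 the screen sought inhibitors and activators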
ERK AVP inh: vasopressin-driven ERK pathway inhibition | HEK293-V1b, vasopressin-stimulated pERK AlphaScreen | Potency, µM (top dose mostly 57.5 µM), usual class: inhibitors | 0.99% of 72,000 active; further: nearly all actives have a fitted effect of over 55% in size
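HEK293 cells stably expressing V1b receptor, preincubated 30 min at 37 °C with compound, then stimulated 5 min with 25 nM vasopressin. Phospho-ERK by AlphaScreen SureFire after 5 h RT; normalized to DMSO and vasopressin; AC50 by Hill fit.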
A number is an active result; i = inactive; ? = inconclusive; nt = no result shown; ! = not confirmed by another sample; [ ] = remark or other dose. Rows were chosen to be rich in hits. Some 7.2% of all compounds tested hit in one or more screens of this group. Unless noted, the call rests on the fitted dose curve; in most records, active means well fitted curve in the direction sought with a large enough effect; inconclusive means small, poorly fitted or top-dose-only effect, or another doubt; inactive means no such curve, though single readings can be large; an effect the other way counts as inactive or inconclusive.

SMILES	HEK293 cAMP ctrl	FLuc inh	Tau fil binding	TSHR agonist	PK Bst	ERK AVP inh
Cc1cccc(/C=C\c2ccccc2)n1	?	7.9µM	?	?	nt	i
CC(C)Cn1c(N)c(C(=O)COC(=O)c2cc(-c3ccco3)nc3ccccc23)c(=O)n(C)c1=O	i	i	13µM	i	i	i
Cc1ccccc1-c1cc(NCCN2CCOCC2)ncn1	?	i[2.29 µM]	i	?	nt	i
COc1cccc2c1C(=O)c1c(O)c3c(c(O)c1C2=O)C[C@](O)(C(=O)CO)C[C@H]3O[C@@H]1C[C@H](N)[C@H](O)[C@H](C)O1	i	i	5µM	i	nt	i
O=C(c1ccco1)N1CCC2(CC1)CN(Cc1cc(C(F)(F)F)cc(C(F)(F)F)c1)C2	15.8µM	i[11.4 µM]	i	?	nt	i
O=C(Nc1cccc(Cl)c1N1CCCC1)c1cc2ccccc2o1	25.1µM	i	i	?	nt	i
COc1ccc(-c2c(O)c3c(OC)c4c(cc3oc2=O)OC(C)(C)CC4)cc1	nt	nt	nt	nt	nt	i
Cc1cc(C(=O)Nc2sc3c(c2C#N)CCCCC3)cs1	i	16µM	i	i	i	i
O[C@H](CN1CCN(c2cccc(Cl)c2)CC1)C(c1ccccc1)c1ccccc1	?	i	39.8µM!	?	nt	i
O=C(Oc1ccc2c(c1)OCO2)c1ccc(F)cc1Cl	i	12.6µM	i	i	nt	i
Cc1cccc(CNc2nc(-c3ccc(C(=O)N(C)C)cc3)nc3ccccc23)c1	?	i[2.29 µM]	i	?	nt	i
Cc1ccc(C(=O)N2CCN(c3ccccc3)CC2)cc1C	25µM	i	i	?	nt	i
COC(=O)c1[nH]c2ccccc2c1NC(=O)CN1CCN(c2cccc(OC)c2)C(C)C1 (stereo not given)	i	i	i	i	i	32µM
Cc1ccc(C)c(S(=O)(=O)Nc2ccccc2C(=O)Nc2cc(C)on2)c1	i	i	i	i	i	i
O=C(/C=C\Nc1ccc2c(c1)OCO2)c1ccccn1	i	0.63µM	i	i	nt	i
Cc1ccccc1-c1nc(CS(=O)(=O)CC(=O)Nc2cc(F)ccc2F)c(C)o1	?	i	i	?	nt	13µM
COc1ccc(-c2nc3cnc(OCc4ccccc4)nc3n(CCC#N)c2=O)cc1	?	i[11.4 µM]	i	?	nt	i
O=C1c2oc3ccc(F)cc3c(=O)c2C(c2cccc(O)c2)N1CCCN1CCOCC1 (stereo not given)	i	i	i	i	nt	nt
CCCSc1nnc(-c2cccc(S(=O)(=O)N(C)C)c2)n1-c1cc(OC)ccc1OC	7.9µM	i	i	?	i	i
CCN(CC)S(=O)(=O)c1cccc(-c2nnc(SC(C)C#N)n2Cc2ccccc2)c1 (stereo not given)	25µM	i	i	?	i	i
N=C1[C@@H](O)[C@]2(I)c3ccccc3N3C(=N)[C@H](O)[C@@H]4c5ccccc5N1[C@@H]4[C@@H]32	?	i[11.4 µM]	1µM	?	nt	i[11.5 µM]
O=C(Nc1ccc(N2CCN(C(=O)c3ccc(Cl)cc3)CC2)cc1)c1ccc(Br)o1	i	i	25.1µM	i	?	?
COc1ccc(-n2ccnc2SCC(=O)Nc2ccccc2)cc1	3.2µM	i	i	?	i	i
Cc1sc2ncnc(NCc3ccco3)c2c1C	?	i	i	?	nt	?
NCC1CCCCC1CC(=O)O (stereo not given)	nt	nt	nt	nt	nt	i
SMILES	HEK293 cAMP ctrl	FLuc inh	Tau fil binding	TSHR agonist	PK Bst	ERK AVP inh
CCOC(=O)NCc1ccc2c(c1)cc(C)n2C	i	i	?	i	i	i
COC(=O)c1c(C(=O)OC)c(C)n(Cc2ccco2)c1C	?	i	i	?	i	i
O=C(c1ccco1)c1nnn(Cc2ccccc2)c1-c1ccccc1	32µM	i	i	?	nt	i
CCc1c2c(nc3cccc(OC)c13)OC(CC)C2 (stereo not given)	15.8µM	nt	i	?	nt	i
Cc1cc(=O)oc2cc(O)c(CN(C)CC(=O)O)cc12	i[11.4 µM]	i[11.4 µM]	i[11.4 µM]	i[11.4 µM]	nt	i[11.5 µM]
Cc1cn2nc(N)c3ccccc3c2n1	i	i	i	i	8.8	i
CCSc1oc(-c2ccco2)nc1S(=O)(=O)c1ccccc1	i	i	i	i[11.4 µM]	i	i
Cc1nc2ccc(NC(=O)Nc3ccnc4cccnc34)cc2o1	i	i	?	i	nt	?
CCN(CC)CCNc1nc2ccccc2n1C	i	i	i	i	i	i
N#Cc1c(NC(=O)C(F)(F)F)sc2c3c(=O)c4ccccc4c(=O)c=3oc3ccccc3c12	i[11.4 µM]	i[11.4 µM]	4µM	i[11.4 µM]	nt	i[11.5 µM]
Cc1nn(-c2ccccc2)c(C)c1C(=O)OCC(=O)c1c(N)n(CC(C)C)c(=O)n(C)c1=O	16µM	i	i	?	i	?
Cc1c(C(=O)O)nc(/C=C\C(=O)O)[nH]c1=O	i[11.4 µM]	i[11.4 µM]	i[11.4 µM]	i[11.4 µM]	nt	i[11.5 µM]
Cc1onc(-c2ccccc2Cl)c1C(=O)Nc1cccc2nsnc12	32µM	i	i	?	i	i
O=S(=O)(c1ccc(S(=O)(=O)N(Cc2ccco2)Cc2ccccc2Cl)cc1)N1CCCC1	i	i	i	nt	i	i
Cc1cc(Cl)ccc1Nc1sc(C(=O)c2cc3cc(Cl)ccc3o2)c(N)c1C#N	i[11.4 µM]	i[11.4 µM]	3.2µM	i[11.4 µM]	nt	i[11.5 µM]
C=CC(=O)OCCOCCOC(=O)C=C	i	nt	i	?	nt	i
O=c1c(-c2cccc(F)c2)nc2cncnc2n1Cc1ccccc1	i[2.29 µM]	i[11.4 µM]	20µM	i	nt	i
C=CC(C)(C)c1[nH]c2ccccc2c1C1=C(O)C(=O)C(c2c[nH]c3c(CC=C(C)C)cccc23)=C(O)C1=O	i	i	31.6µM	i	nt	?
Cc1nc2c(C(=O)NCc3ccco3)cnn2c(C)c1Cc1ccc(F)cc1Cl	25µM	i	i	?	i	i
CC/C=C\C[C@H]1C(=O)CC[C@@H]1CC(=O)O	i	i[11.4 µM]	i	i	nt	i
COc1ncc2nc(-c3cccs3)c(=O)n(Cc3cccs3)c2n1	i[2.29 µM]	i[11.4 µM]	i	i	nt	i
Nc1ccccc1S[C@@H](C[N+](=O)[O-])c1ccc2c(c1)OCO2	i[11.4 µM]	i[11.4 µM]	i[11.4 µM]	i[11.4 µM]	nt	?
O=C(CN1CCN(Cc2ccccc2)C1=O)NCc1ccc(Cl)cc1	i	i	i	i	i	i
Cc1cccc(Cc2c(C)nc3c(C(=O)NCc4ccco4)cnn3c2C)c1	?	i	i	?	i	i
NC(N)=N[C@@H]1C(O)[C@H](N=C(N)N)[C@@H](O)C(O)[C@H]1O (stereo not given in full)	i[11.4 µM]	i[11.4 µM]	i[11.4 µM]	i[11.4 µM]	nt	i[11.5 µM]
